# USP2a inh = qHTS Assay for Inhibitors of Ubiquitin-specific Protease USP2a Using CHOP2 as the Reporter. USP2 core, Ub-CHOP2 coupled fluorogenic reporter, 485/531. 330,000 compounds, 0.01% hits. AID 463254, 2010. Potency, µM (highest dose often 38.3 µM), actives largely listed as inhibitors. Ubiquitin carboxyl-terminal hydrolase 2 (Homo sapiens), O75604
#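 Deubiquitinase activity read as fluorescence (485/531 nm) after Ub-CHOP2 cleavage activates the enterokinase reporter on its substrate; USP2 core 10nM, Ub-CHOP2 and substrate 25nM each, 30min compound preincubation then 60min RT; data normalized to NEM, curves fitted.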
# Eya2 inh = qHTS Assay for Inhibitors of the Phosphatase Activity of Eya2. Potency, µM (series often up to 76.9 µM), most hits filed as inhibitors. recombinant Eya2, OMFP fluorescence dephosphorylation (OMFP is methylfluorescein phosphate). 330,000 compounds, 0.006% hits. AID 488837, 2010
#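 Eya2 (0.2 uM) preincubated 10 min at ambient with compound, then OMFP substrate added at 50 uM; 10 min reaction in 50 mM HEPES pH 7.5, 50 mM NaCl, 5 uM MgCl2, 0.05% BSA, 1 mM DTT. Fluorescence read at Ex 485/Em 525 nm.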
# uPA generation = qHTS for Inhibitors of Cell Surface uPA Generation; cell surface uPA generation assay, qHTS; Potency, µM (doses to about 38.3 µM), actives largely listed as inhibitors; 330,000 compounds, 0.31% hits; AID 540303, 2011; active means well fitted inhibition curve with a large enough effect; inconclusive means small, poorly fitted or top-dose-only effect; inactive means no such curve, though single readings can be large or run the other way; tested in mouse RAW 264.7 cells; further: nearly all actives have a fitted effect of over 55% in size
# CtBP-E1A blk = qHTS Assay for Inhibitors of the CtBP/E1A Interaction; CtBP / adenovirus E1A interaction (AlphaScreen); AlphaScreen GST-E1A/His-CtBP binding, 1536-well; active compounds read low; activity change, % (test concentration not listed); 340,000 compounds, 0.49% hits; AID 651724, 2012; in the data active means activity change below about -65%; inconclusive means mostly about -30% to -63%
#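 Protein mix (5X: 125 nM each GST-E1A, His-CtBP) was incubated with pinned compound 2 h at 37 deg C in dark, in 50 mM Tris pH 8.0 buffer with 300 mM NaCl. Glutathione donor and nickel acceptor beads followed; AlphaScreen signal read after 1 h.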
# L3MBTL1 inh-1 = qHTS Assay for the Inhibitors of L3MBTL1; Potency, µM (highest dose often 57.1 µM), usual class: inhibitors; Lethal(3)malignant brain tumor-like protein 1 (Homo sapiens), Q9Y468; AlphaScreen L3MBTL1–H3K9me1 peptide binding; 230,000 compounds, 0.66% hits; further: nearly all actives have a fitted effect of over 60% in size
# Target sequence (Q9Y468 whole entry, looked up): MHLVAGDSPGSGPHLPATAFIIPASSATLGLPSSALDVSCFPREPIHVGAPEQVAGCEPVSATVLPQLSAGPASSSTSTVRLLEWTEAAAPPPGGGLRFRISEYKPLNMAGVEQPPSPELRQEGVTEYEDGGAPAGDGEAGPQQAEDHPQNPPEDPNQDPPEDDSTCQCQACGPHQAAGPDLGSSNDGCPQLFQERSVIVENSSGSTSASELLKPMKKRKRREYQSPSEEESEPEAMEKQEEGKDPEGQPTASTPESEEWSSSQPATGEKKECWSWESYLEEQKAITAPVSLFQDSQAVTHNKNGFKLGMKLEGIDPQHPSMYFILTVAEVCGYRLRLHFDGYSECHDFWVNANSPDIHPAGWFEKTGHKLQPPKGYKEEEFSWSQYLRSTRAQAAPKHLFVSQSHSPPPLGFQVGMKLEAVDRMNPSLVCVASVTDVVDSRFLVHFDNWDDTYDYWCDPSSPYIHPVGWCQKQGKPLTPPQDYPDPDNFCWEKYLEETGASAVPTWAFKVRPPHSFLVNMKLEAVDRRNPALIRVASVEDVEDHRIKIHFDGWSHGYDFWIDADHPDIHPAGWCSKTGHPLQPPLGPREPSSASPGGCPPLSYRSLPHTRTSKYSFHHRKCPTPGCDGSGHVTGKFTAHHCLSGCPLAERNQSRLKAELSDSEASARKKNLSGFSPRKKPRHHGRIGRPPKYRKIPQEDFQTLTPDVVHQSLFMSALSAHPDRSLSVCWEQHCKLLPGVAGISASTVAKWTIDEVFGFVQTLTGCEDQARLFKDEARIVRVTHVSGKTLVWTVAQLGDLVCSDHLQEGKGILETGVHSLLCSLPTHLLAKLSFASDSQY
#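 AlphaScreen proximity signal between nickel-chelate acceptor and streptavidin donor beads (final 10 ug/mL) reports binding of 50 nM L3MBTL1 to 75 nM biotin-H3 K9me1 peptide; complex incubated with compounds 30 min at room temperature; cefsulodin titration as control.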
# Six1-Eya2 inh = qHTS Assay for Inhibitors of the Six1/Eya2 Interaction | Homeobox protein SIX1 (Homo sapiens) + Protein phosphatase EYA2 (Homo sapiens), … | AlphaScreen GST-Six1/His-Eya2 binding, biochemical; active compounds read low | activity change, % (no concentration beside the values) | 360,000 compounds, 0.56% hits | AID 651725, 2012; in the data active means activity change below about -65%; inconclusive means mostly about -30% to -63%
#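 GST-Six1 + His-Eya2 (5X stock: 250/500 nM); Tris pH 8.0, 300 mM NaCl, 0.05% BSA, 0.02% Tween 20; GSH donor/Ni acceptor beads; 1 h 37 °C dark; AlphaScreen readout.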
# L3MBTL1 inh-2 = qHTS Assay for the Inhibitors of L3MBTL1: Hit Validation. shares compounds with L3MBTL1 inh-1. L3MBTL1 methyl-lysine binding inhibition, biochemical qHTS. Potency, µM, most hits filed as inhibitors. 500 compounds, 91% hits. AID 540279, 2011; further: nearly all actives have a fitted effect of over 70% in size
# L3MBTL1 ctr = qHTS Assay for the Inhibitors of L3MBTL1: Hit Validationin AlphaScreen Counterscreen. shares compounds with L3MBTL1 inh-1. AlphaScreen counterscreen, signal inhibition. Potency, µM (highest dose often 57.1 µM), hits mostly inhibitors. 500 tested, under 10 active. AID 602224, 2012
# Numbers stand for hits; i = inactive; ? = inconclusive; nt = no result given. This is a sample that favours compounds with a hit; in the whole collection about 1.2% have one here. Unless noted, the call rests on the fitted dose curve; in most records, active means well fitted curve in the direction sought with a large enough effect; inconclusive means small, poorly fitted or top-dose-only effect, or another doubt; inactive means no such curve, though single readings can be large; an effect the other way counts as inactive or inconclusive.
SMILES,USP2a inh,Eya2 inh,uPA generation,CtBP-E1A blk,L3MBTL1 inh-1,Six1-Eya2 inh,L3MBTL1 inh-2,L3MBTL1 ctr
O=C(O)CC/C(=C\c1cccc(NC(=O)c2ccccc2Cl)c1)c1nc2ccccc2s1,i,i,i,i,35.5µM,i,?,i
CC(=O)Nc1ccc2c(COC(=O)CC3Sc4ccccc4NC3=O)cc(=O)oc2c1 (centres undefined),i,i,i,i,25.1µM,i,8.44,i
COc1cc(CNc2ncnc3c2ncn3[C@H]2CN(Cc3cccc(C(F)(F)F)c3)C[C@@H](CO)O2)cc(OC)c1OC,nt,nt,nt,i,nt,i,nt,nt
CC(=O)c1ccc(N(CC(=O)NCc2ccc3c(c2)OCO3)C(=O)c2csnn2)cc1,i,i,i,i,nt,i,nt,nt
COc1ccc(NC(=O)C2C(c3ccc4c(c3)OCO4)=Nc3ccccc3N2C(C)=O)cc1 (centres undefined),nt,nt,nt,i,nt,i,nt,nt
COc1ccc(C)cc1NC(=O)CCNC(=O)Cn1cnc2ccccc2c1=O,i,i,i,i,nt,i,nt,nt
N#Cc1nc(COc2ccccc2Cl)oc1N1CCCC1,i,i,i,i,28.2µM,i,?,?
O=C(/C=C/c1ccco1)N(c1ccccn1)c1ccccn1,i,i,i,i,3.98µM,?,2.67,i
O=C(CSc1ccsc1[N+](=O)[O-])Nc1cccc(F)c1,i,i,i,i,28.2µM,i,7.52,i
O=C(CC1C(=O)NCCN1Cc1ccc(Cl)c(F)c1)NC1CCC1 (centres undefined),i,i,i,i,nt,i,nt,nt
Cc1ccnc(NC(c2cccnc2)c2ccc3cccnc3c2O)c1 (centres undefined),i,i,i,-98.7,12.6µM,-86.0,10.6,i
COc1ccc(OC(=O)Cc2cccc3ccccc23)cc1,i,i,i,i,i,i,nt,nt
CCc1nc2oc3cc(OC)ccc3c(=O)c2c(=O)n1-c1ccccc1,i,i,i,i,nt,i,nt,nt
Fc1cccc(Cl)c1CN1CCN(c2nc3ccccc3s2)CC1,i,i,i,i,nt,i,nt,nt
O=C(O)c1cccc(-c2ccc(/C=c3/sc4nc5ccccc5n4c3=O)o2)c1,?,?,i,nt,3.55µM,i,2.67,i
S=C1SCN(Cc2ccccn2)CN1Cc1ccco1,i,i,?,?,28.2µM,-80.5,26.7,i
CC(C)CCC(CCN1CCCC1)c1ccc2c(c1)OCO2 (centres undefined),i,i,i,i,28.2µM,i,21.2,i
Cc1c(C(=O)OCCOC(C)C)[nH]c2c1C(=O)CC(c1ccco1)C2 (centres undefined),i,i,?,i,25.1µM,i,23.8,i
Cc1ccc(C)c(/C(O)=C2/C(=O)C(=O)N(CCN3CCOCC3)C2c2ccco2)c1 (centres undefined),i,i,i,i,25.1µM,i,10.6,i
CCc1ccccc1NC(=O)CSc1ccsc1[N+](=O)[O-],i,i,i,i,28.2µM,i,23.8,i
Cc1ccc(-n2c(C)nc3oc4ccccc4c(=O)c3c2=O)cc1,i,i,i,i,39.8µM,i,26.7,i
Cc1ccc(S(=O)(=O)n2cc(C=O)c3ccccc32)cc1,i,i,i,i,i,i,nt,nt
Cc1ccc(CSc2ccc3nnc(-c4cccnc4)n3n2)cc1,i,i,i,i,i,i,nt,nt
CC(=O)Oc1cc(C(=O)OCC(=O)N2CCc3ccccc3C2)cc(OC(C)=O)c1OC(C)=O,i,i,i,i,8.91µM,i,2.99,i
C=CCn1c(SCC(=O)c2ccc(O)c(O)c2)nnc1-c1cccnc1,i,i,i,i,6.31µM,?,2.99,?
SMILES,USP2a inh,Eya2 inh,uPA generation,CtBP-E1A blk,L3MBTL1 inh-1,Six1-Eya2 inh,L3MBTL1 inh-2,L3MBTL1 ctr
CCCC[N+](C)(C)CCC(=O)NC(C)(C)CS(=O)(=O)[O-],i,i,i,i,20µM,i,21.2,i
COC(=O)c1ccc(C)c(NC(=O)c2nn(C)c(=O)c3ccccc23)c1,i,i,nt,i,i,i,nt,nt
COc1ccccc1/C=c1\sc2nc(-c3ccco3)nn2c1=O,i,i,i,i,12.6µM,i,11.9,i
Cc1ncc(CO)c(/C=N/N=C/c2ccccc2O)c1O,i,i,i,i,i,i,nt,nt
Cc1ccc2nc(-c3ccc(O)c(O)c3)cn2c1,i,i,i,i,31.6µM,i,5.32,i
O=C(CC1Sc2ccccc2NC1=O)Nc1cccc(C(=O)O)c1 (centres undefined),i,i,i,i,11.2µM,i,0.947,i
CCCCc1cc(=O)oc2cc(C)c(CN3CCCC3)c(O)c12,?,i,nt,i,?,i,nt,nt
CCOc1ccc2nc(SCC(=O)NC(=O)C(C)C)sc2c1,i,i,i,i,nt,i,nt,nt
O=C(Nc1ccc2[nH]ccc2c1)c1ccccc1,i,i,i,i,i,i,nt,nt
COc1cc2c(cc1OC)-c1cc(Nc3ccc(F)cc3)nc(=O)n1CC2,i,i,i,nt,nt,?,nt,nt
Cn1c(=O)c2nc3ccccc3nc2n(C)c1=O,i,i,i,i,i,i,nt,nt
c1ccc(-c2csc(Nc3ccccn3)n2)cc1,i,i,i,i,i,i,nt,nt
COc1ccc2[nH]c(=O)cc(C(=O)O)c2c1,i,i,i,i,22.4µM,i,3.36,i
COc1ccc(C2CC(=O)Nc3ccccc3S2(=O)=O)cc1OC (centres undefined),i,i,i,i,11.2µM,i,?,i
c1ccc(-c2cnc(-c3ccccc3)nn2)cc1,nt,nt,?,i,nt,i,nt,nt
Cc1c(C(=O)OCc2ccccc2)[nH]c2c1C(=O)CC(c1ccco1)C2 (centres undefined),i,i,1µM,i,25.1µM,i,15,i

# Bioassay records as filed in PubChem.
